Of roughly 21,000 targets only a part is listed; those with the largest changes were picked by preference.
Compound: Cc1cc(ccc1-c1ccccc1)C(=O)N1CCCN(CC1)C(=O)CCl [compound 10]
Assay: probe-labelled cysteine peptide fold change vs DMSO (competition) (log2 fold change); higher = less target engagement (more negative = stronger competition)
Conditions: THP-1, incubation time: 4 h
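Also: competitive profiling in live THP-1 cells: cysteine peptides tagged with an iodoacetamide desthiobiotin (IA-DTB) probe, intensity after compound treatment relative to DMSO-treated cells.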

UniProt Q86YT6, sequence (Q86YT6 whole entry, looked up): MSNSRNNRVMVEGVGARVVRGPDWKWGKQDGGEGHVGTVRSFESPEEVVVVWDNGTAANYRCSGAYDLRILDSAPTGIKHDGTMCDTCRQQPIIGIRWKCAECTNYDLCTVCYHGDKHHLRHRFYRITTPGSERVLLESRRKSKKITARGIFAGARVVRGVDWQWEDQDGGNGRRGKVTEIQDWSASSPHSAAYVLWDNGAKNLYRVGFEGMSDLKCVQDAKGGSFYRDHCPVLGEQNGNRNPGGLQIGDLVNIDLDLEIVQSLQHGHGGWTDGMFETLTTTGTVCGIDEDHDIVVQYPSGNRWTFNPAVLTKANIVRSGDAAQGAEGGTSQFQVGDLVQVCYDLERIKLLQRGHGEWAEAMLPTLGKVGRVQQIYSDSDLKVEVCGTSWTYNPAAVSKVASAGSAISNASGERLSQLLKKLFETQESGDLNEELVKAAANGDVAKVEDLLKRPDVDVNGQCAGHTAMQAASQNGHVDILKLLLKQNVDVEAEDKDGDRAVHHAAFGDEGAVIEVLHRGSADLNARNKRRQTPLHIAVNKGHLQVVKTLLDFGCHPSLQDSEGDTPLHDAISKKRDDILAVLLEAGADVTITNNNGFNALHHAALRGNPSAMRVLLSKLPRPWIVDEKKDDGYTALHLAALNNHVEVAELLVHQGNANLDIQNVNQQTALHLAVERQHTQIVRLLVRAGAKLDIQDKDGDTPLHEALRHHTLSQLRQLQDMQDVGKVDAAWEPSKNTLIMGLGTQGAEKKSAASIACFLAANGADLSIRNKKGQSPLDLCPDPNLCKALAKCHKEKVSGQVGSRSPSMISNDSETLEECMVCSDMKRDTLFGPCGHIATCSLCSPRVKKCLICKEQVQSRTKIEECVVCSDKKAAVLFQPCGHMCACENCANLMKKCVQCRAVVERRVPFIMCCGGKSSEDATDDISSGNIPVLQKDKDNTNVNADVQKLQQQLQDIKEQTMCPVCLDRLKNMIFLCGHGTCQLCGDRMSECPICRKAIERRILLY
UniProt Q9BQG0, sequence (Q9BQG0 whole entry, looked up): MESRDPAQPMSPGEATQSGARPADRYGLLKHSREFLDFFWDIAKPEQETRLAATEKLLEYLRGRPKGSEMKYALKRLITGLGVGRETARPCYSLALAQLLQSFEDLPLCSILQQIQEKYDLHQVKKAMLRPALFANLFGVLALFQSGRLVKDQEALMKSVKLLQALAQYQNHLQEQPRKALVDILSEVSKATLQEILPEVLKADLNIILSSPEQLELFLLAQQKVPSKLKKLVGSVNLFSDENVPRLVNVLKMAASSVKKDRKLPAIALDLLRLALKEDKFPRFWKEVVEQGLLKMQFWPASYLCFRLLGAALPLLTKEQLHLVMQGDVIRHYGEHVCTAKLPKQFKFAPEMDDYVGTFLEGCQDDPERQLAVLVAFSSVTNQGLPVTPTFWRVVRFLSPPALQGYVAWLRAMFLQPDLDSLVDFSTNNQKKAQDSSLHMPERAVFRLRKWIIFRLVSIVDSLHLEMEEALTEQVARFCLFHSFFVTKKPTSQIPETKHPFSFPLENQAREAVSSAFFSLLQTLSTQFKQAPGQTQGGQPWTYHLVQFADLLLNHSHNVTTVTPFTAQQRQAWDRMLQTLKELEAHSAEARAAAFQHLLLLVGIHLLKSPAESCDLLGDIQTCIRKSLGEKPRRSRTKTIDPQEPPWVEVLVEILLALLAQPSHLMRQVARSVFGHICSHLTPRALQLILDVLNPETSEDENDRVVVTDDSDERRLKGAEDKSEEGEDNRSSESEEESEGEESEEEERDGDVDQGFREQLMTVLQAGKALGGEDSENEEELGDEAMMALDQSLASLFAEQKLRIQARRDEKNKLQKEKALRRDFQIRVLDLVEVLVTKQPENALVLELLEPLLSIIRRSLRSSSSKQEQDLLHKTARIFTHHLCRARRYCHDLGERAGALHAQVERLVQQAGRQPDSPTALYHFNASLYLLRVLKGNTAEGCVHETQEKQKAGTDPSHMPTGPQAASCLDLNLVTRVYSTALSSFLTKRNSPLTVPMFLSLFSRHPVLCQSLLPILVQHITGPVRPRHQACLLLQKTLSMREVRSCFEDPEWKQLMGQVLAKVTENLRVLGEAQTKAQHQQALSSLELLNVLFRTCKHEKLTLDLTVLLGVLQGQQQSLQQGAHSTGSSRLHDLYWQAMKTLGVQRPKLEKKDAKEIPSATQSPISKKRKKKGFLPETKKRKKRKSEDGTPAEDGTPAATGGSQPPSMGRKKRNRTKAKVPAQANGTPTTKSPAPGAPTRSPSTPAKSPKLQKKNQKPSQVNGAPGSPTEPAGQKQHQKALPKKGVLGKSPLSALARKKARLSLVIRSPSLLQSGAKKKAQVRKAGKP
UniProt Q9NYP9, sequence (Q9NYP9 whole entry, looked up): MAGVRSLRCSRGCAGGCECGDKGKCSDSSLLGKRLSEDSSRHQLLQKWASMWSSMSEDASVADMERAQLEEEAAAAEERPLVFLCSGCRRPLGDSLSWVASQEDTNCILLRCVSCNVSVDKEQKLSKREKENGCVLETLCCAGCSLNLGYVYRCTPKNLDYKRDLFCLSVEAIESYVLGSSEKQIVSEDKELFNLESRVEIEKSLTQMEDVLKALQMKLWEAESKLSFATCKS
UniProt P52564, sequence (P52564 whole entry, looked up): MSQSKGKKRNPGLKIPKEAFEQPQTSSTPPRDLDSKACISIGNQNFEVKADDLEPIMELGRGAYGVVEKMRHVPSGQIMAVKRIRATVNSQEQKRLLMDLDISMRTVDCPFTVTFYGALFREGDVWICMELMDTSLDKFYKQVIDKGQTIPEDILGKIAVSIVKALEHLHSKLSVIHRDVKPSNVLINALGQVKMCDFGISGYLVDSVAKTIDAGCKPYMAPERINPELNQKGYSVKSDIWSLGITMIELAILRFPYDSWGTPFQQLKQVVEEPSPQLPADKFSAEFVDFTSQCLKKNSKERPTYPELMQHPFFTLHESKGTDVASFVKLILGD
UniProt Q99707, sequence (Q99707 whole entry, looked up): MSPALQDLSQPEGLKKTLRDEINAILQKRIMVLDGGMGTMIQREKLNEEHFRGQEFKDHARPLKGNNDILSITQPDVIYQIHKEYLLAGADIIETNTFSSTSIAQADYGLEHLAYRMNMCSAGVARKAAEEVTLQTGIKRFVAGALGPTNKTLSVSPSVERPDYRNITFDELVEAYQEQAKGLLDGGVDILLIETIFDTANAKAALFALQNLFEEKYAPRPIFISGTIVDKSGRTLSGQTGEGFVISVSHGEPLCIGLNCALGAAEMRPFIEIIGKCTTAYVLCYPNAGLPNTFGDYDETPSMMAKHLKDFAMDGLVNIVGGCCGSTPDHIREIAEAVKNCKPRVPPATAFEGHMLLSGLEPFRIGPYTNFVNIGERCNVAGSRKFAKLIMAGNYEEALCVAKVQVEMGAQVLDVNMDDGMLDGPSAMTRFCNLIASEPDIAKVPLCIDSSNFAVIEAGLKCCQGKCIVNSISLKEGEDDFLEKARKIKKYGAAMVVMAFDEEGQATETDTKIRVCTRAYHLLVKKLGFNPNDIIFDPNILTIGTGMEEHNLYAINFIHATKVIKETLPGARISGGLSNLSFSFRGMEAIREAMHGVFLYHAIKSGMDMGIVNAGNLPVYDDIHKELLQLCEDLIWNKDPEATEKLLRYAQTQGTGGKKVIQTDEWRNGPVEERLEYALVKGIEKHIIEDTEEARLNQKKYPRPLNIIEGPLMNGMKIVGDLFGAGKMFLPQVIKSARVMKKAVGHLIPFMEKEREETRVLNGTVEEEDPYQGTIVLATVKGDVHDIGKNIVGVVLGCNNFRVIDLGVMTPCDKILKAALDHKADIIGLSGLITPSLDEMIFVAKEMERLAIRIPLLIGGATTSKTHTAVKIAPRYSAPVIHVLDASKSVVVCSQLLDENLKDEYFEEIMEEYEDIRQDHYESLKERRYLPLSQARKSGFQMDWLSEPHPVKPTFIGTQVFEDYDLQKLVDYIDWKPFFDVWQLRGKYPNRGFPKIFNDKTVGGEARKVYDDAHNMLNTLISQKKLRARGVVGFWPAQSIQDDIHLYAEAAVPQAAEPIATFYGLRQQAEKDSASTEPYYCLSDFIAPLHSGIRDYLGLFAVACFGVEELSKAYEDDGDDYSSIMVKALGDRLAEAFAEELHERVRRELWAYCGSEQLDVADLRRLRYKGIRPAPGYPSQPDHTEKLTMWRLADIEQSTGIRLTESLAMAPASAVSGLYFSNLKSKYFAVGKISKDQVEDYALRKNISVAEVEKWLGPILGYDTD
UniProt Q9HCC0, sequence (Q9HCC0 whole entry, looked up): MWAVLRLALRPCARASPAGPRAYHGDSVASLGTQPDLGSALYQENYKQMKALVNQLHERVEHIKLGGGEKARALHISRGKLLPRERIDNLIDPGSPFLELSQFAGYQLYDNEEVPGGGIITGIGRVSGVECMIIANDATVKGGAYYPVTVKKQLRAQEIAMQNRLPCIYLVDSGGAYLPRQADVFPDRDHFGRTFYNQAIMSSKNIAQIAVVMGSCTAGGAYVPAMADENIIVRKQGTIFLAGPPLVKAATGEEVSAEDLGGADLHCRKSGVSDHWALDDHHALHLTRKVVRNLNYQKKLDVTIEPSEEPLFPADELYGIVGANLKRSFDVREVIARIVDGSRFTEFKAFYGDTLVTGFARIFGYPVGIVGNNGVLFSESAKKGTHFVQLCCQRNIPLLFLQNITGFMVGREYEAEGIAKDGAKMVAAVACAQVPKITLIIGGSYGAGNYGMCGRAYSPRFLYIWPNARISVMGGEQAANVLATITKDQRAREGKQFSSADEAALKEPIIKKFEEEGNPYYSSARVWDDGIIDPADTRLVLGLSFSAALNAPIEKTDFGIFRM
UniProt P48059, sequence (P48059 whole entry, looked up): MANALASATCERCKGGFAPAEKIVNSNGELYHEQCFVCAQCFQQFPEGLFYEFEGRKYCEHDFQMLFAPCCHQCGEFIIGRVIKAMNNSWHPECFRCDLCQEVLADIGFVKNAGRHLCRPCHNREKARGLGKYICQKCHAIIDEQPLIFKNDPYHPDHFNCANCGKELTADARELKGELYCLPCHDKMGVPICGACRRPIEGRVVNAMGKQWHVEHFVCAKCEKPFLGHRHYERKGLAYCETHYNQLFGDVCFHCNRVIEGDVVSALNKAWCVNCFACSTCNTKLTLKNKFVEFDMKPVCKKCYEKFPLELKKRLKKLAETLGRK

Target	probe-labelled cysteine peptide fold change (10 µM)	probe-labelled cysteine peptide fold change (50 µM)
MYCBP2_O75592_3263_QAHPGCGR (UniProt O75592)	0.0855	0.00399
M6PR_P20645_145_AVVMISCNR (UniProt P20645)	-0.268	-0.155
MCCC2_Q9HCC0_267_AATGEEVSAEDLGGADLHCRK (UniProt Q9HCC0)	-0.591	-1.49
MYH9_P35579_789_ITDVIIGFQACCR (UniProt P35579)	-0.109	-0.0345
MRI1_Q9BV20_168_VTVLTHCNTGALATAGYGTALGVIR (UniProt Q9BV20)	0.147	0.0771
MMP14_P50281_574_RLLYCQR (UniProt P50281)	-0.276	-0.518
LUC7L3_O95232_58_SDLGPCEK (UniProt O95232)	-0.112	-0.363
LRRC40_Q9H9A6_227_HLDCNSNLLETIPPELAGMESLELLYLRR (UniProt Q9H9A6)	-0.229	-0.459
MEFV_O15553_375_KSPGSLSPQPLPQCK (UniProt O15553)	-0.229	-1.2
MPP1_Q00013_454_KLQEAFDQACSSPQWVPVSWVY (UniProt Q00013)	-0.0366	-0.104
MDN1_Q9NU22_3985_KFEAVLSEPCR (UniProt Q9NU22)	-0.313	-0.0822
MCM2_P49736_406_DAILLADLVDSCK (UniProt P49736)	-0.0605	0.3
LIMS1_P48059_281_AWCVNCFACSTCNTK (UniProt P48059)	0.00276	0.175
MSI1_O43347_167_VCEIHFHEINNK<|>MSI2_Q96DH6_168_VCEIHFHEINNK (UniProt Q96DH6+O43347)	0.163	0.236
MIS18A_Q9NYP9_85_AQLEEEAAAAEERPLVFLCSGCR (UniProt Q9NYP9)	0.00435	-0.0262
MCM2_P49736_584_GVCLIDEFDK (UniProt P49736)	0.0289	0.142
MYH9_P35579_988_KLEEEQIILEDQNCK (UniProt P35579)	-0.0561	-0.0225
MCU_Q8NE86_191_TLVQQLYTTLCIEQHQLNK (UniProt Q8NE86)	0.0411	-0.0406
LRPPRC_P42704_571_YCQEPR (UniProt P42704)	0.261	0.6
MED1_Q15648_135_VAHHGENPVSCPELVQQLR (UniProt Q15648)	-0.0375	-0.395
LRCH3_Q96II8_148_NQLSTLPVHLCNLPLK (UniProt Q96II8)	0.138	0.0632

Target	probe-labelled cysteine peptide fold change (10 µM)	probe-labelled cysteine peptide fold change (50 µM)
MCM5_P33992_221_CVDFQTLK (UniProt P33992)	0.05	-0.397
MSTO1_Q9BUK6_232_LHFYVEECDYLQGFQILCDLHDGFSGVGAK (UniProt Q9BUK6)	0.444	1.33
MRPL35_Q9NZE8_150_EFVFCNK (UniProt Q9NZE8)	-0.362	-0.257
LRRK2_Q5S007_1187_FSCIPEAILNLPHLR (UniProt Q5S007)	-0.0375	-0.109
MIB1_Q86YT6_103_CAECTNYDLCTVCYHGDK (UniProt Q86YT6)	0.0824	-0.0966
METAP2_P50579_263_IIDCAFTVTFNPK (UniProt P50579)	0.171	0.0277
MRPS30_Q9NP92_393_NICWGTQSK (UniProt Q9NP92)	-0.226	-0.187
LY75_O60449-2_1697_NQCTDHGADMISIHNEEENAFILDTLK (UniProt O60449)	-0.0829	0.022
MRPL37_Q9BZE1_104_DQACYIFHHR (UniProt Q9BZE1)	0.0327	-0.253
MAP1S_Q66K74_435+440_VLFPGCTPPACLLDGLVR (UniProt Q66K74)	-0.0708	-0.133
MTMR6_Q9Y217_214_CLEDEHLLQAISK (UniProt Q9Y217)	-0.103	-0.217
MCM3_P25205_119+123+126_TLTSCFLSCVVCVEGIVTK (UniProt P25205)	-0.0216	-1.13
MAZ_P56270_424_VHSQGPHHVCELCNK (UniProt P56270)	0.033	-0.236
LRCH4_O75427_283_GSALGDLAPSRPPSFSPCPAEDLFPGHR (UniProt O75427)	-1.16	-1.33
MAP2K6_P52564_216_TIDAGCK (UniProt P52564)	-0.048	0.239
MCM2_P49736_661_FDILCVVR (UniProt P49736)	0.242	0.398
MTR_Q99707_798_NIVGVVLGCNNFR (UniProt Q99707)	0.00546	-0.26
MTRR_Q9UBK8_64_AIAEEICEQAVVHGFSADLHCISESDKYDLK (UniProt Q9UBK8)	-0.113	-0.379
MARS_P56192_389_CEHCAR (UniProt P56192)	-0.00939	-0.304
MYBBP1A_Q9BQG0_890_RYCHDLGER (UniProt Q9BQG0)	0.104	0.125

— the supplement of paper PMC12067093, “Discovery and optimisation of a covalent ligand for TRIM25 and its application to targeted protein ubiquitination” (Chemical Science, 2025)
